Molecular target: T1, TALE2-NN (CACNA1C site 2 activator) (Xanthomonas (engineered), UniProt P14727 SEQ:1-983)
T1 chain: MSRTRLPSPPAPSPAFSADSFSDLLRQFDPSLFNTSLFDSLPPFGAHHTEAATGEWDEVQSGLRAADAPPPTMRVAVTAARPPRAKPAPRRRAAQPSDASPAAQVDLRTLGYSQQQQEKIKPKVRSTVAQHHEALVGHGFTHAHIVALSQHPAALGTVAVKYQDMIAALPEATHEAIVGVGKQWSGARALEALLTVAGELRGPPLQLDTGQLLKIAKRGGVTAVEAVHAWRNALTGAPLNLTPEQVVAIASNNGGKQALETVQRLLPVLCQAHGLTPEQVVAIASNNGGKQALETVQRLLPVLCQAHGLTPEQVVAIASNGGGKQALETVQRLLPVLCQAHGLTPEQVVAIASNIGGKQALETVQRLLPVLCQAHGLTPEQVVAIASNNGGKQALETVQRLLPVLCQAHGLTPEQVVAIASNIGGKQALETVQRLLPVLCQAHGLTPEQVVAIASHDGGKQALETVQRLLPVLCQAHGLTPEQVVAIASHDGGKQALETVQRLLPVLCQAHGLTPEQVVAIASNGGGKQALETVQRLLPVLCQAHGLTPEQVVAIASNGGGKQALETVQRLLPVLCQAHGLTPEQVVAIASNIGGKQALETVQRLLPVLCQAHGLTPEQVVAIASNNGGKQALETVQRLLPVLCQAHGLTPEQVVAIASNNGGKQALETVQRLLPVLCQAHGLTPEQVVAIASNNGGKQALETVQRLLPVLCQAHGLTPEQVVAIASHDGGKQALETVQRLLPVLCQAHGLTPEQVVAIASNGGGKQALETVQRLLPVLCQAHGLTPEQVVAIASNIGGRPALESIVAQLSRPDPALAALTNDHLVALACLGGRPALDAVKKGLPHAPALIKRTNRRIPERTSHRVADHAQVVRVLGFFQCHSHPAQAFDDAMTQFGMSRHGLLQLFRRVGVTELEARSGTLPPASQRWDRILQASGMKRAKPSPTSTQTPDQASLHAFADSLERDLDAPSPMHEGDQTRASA
Assay: cell_activity; luciferase reporter
Conditions: tags: VP64, 2A-GFP; dsDNA, one strand shown
Protocol: TALEs using NN, NK, NH, and HN as the G-targeting RVD were synthesized to target two distinct 18 bp target sites in the human CACNA1C locus. Changes in mRNA are measured using qRT-PCR as described previously. VP64, VP64 transcription activation domain. All results are collected from three independent experiments in HEK 293FT cells. Error bars indicate s.e.m.; n=3. FIG. 19(b) discloses SEQ ID NOS 63 and 62, respectively, in order of appearance.
To determine whether NH and HN are suitable replacements for NN as the G-specific RVD, specificity and activity strength of NN, NK, NH, and HN were directly compared. Two 18 bp targets within the CACNA1C locus in the human genome were chosen and four TALEs for each target were constructed, using NN, NK, NH, or HN as the G-targeting RVD (FIG. 19a). […] For each CACNA1C target site, four luciferase reporters were constructed: wild type genomic target, and wild type target with 2, 4, or all guanines mutated into adenines (FIG. 19a, G-to-A reporters), and compared the activity of each TALE using these reporters (FIG. 19a). […] Thus, focus was placed on the RVDs NN, NK, and NH in subsequent experiments to assess their usefulness in modulating transcription at endogenous human genome targets.

Row | Sequence | binding signal
1 | TAATAGACCTTAGGGCTA | 21.8 % reduction vs wild-type site

Reference: patent US20140271602, “NUCLEOTIDE-SPECIFIC RECOGNITION SEQUENCES FOR DESIGNER TAL EFFECTORS” (THE BROAD INSTITUTE INC., published 2014)
